# Screening results (PubChem BioAssay)
# Rows were chosen to be rich in hits. Some 4.3% of all compounds tested hit in one or more screens of this group.
# FAS TE block – blocks the thioesterase domain of human fatty acid synthase; P49327; recombinant FAS-TE, OMFH fluorogenic substrate, fluorescence endpoint; inhibition, % at 15 µM; 360,000 compounds, 0.67% hits; AID 602261;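 active = compounds whose normalised, plate-corrected inhibition of enzyme fluorescence in the single-dose primary screen is 50% or more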;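 also: 0% = DMSO with enzyme and 100% = substrate without enzyme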
# GRIN3A LBD mod – modulates the human NR3A ligand-binding domain. NR3A LBD differential scanning fluorimetry, Tm shift; 0% = protein alone, 100% = glycine-bound protein. Tm shift relative to glycine control, % at 25 µM. 340,000 compounds, 2.5% hits. AID 1259313;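 active = melting temperature shift of at least 10% of the positive control shift, at one fixed dose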
# ADAM17 inh – inhibitors of human ADAM17; recombinant ADAM17, EDANS/DABCYL FRET peptide cleavage; inhibition, % at 6.95 µM; 370,000 compounds, 0.83% hits; AID 720648;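 active = inhibition above the mean of compounds lying between control limits plus 3 SD, set per campaign, cut at about 8.5% in these data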;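 also: 0% = DMSO-only wells as the low control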
# ADAM10 inh – ADAM10 inhibition, QFRET primary screen; AID 720582; 370,000 compounds, 0.62% hits; recombinant ADAM10, EDANS/DABCYL FRET peptide cleavage, 3 h; inhibition, % at 7 µM;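 active = inhibition above a per-campaign cutoff equal to the mean of compounds falling between control-based bounds plus 3 SD, cut at about 20% in these data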;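 also: 0% = DMSO wells while the 100% control is not disclosed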
# sPLA2-III inh – Inhibits HGIII-sPLA2 liposome hydrolysis, primary screen; 370,000 compounds, 0.56% hits; inhibition, % at 12.2 µM; QFRET BODIPY PC-A2 liposome hydrolysis, fluorescence; Q9NZ20;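 active = inhibition above mean plus 3 SD of compounds lying within the high and low control bounds, cut at about 19% in these data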;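 also: 0% = median of test compound wells and 100% = no enzyme DMSO wells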
# FAS-TE conf – confirmation of human fatty acid synthase thioesterase inhibitors. shares compounds with FAS TE block. recombinant FAS-TE, OMFH fluorogenic substrate, fluorescence. inhibition, % at 15 µM. 2,300 compounds, 45% hits;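 active = compounds inhibiting the enzyme by at least 50% at 15 µM in any one of the replicates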;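 also: 0% = enzyme with DMSO only and 100% = wells lacking enzyme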
# Starred values were filed as active, the others as inactive; . = no result given.
SMILES,FAS TE block,GRIN3A LBD mod,ADAM17 inh,ADAM10 inh,sPLA2-III inh,FAS-TE conf
COC(=O)[C@]12C[C@H](CC(=O)NCc3cccs3)C(=O)N(Cc3ccccc3)C1=C[C@H](COCc1ccccc1)O[C@@H]2C,.,.,-1.5,-0.4,-3.6,.
CCOc1ccc(OCC)c(NC(=O)CN2CCN(C(=O)c3ccco3)CC2)c1,-0.5,0.7,0.2,-0.8,4.0,.
CCc1ccc(S(=O)(=O)N2c3ccc(C)cc3C3CN(C)CCC32)cc1 (configuration not stated),-3.2,0.1,-3.9,-5.3,-5.1,.
Nn1c(SCC(=O)Nc2ccccc2-c2ccccc2)nnc1-c1n[nH]c2c1CCC2,.,.,2.3,7.6,-3.3,.
Cc1nc(Sc2ccc(Br)cc2)c(C#N)c(C)c1[N+](=O)[O-],61.0*,-1.3,-0.2,2.0,-3.5,34.8
N#C/C(=C\c1cccc([N+](=O)[O-])c1)C(=O)NCc1ccc(Cl)cc1,74.1*,-11.2,-1.2,5.1,-16.6,77.3*
Cc1ccccc1OCCC(=O)Nc1cccc(S(=O)(=O)Nc2ccccc2Cl)c1,28.4,14.9*,5.5,17.7,-61.4,.
O=C(Nc1cccc(C(F)(F)F)c1)C(SCCO)c1ccccc1 (configuration not stated),-2.8,-6.6,-0.7,1.4,-14.7,.
C=CCN(Cc1ccc2c(c1)OCO2)C(C#Cc1ccccc1)c1ccccc1C(F)(F)F (configuration not stated),.,.,-5.2,-7.8,6.8,.
Cc1ccccc1CN1CCCCC(NC(=O)c2cccc(F)c2)C1=O (configuration not stated),.,.,-2.2,-1.6,3.7,.
COC(=O)CC(NC(=O)Nc1ccc(C)cc1)c1cccc([N+](=O)[O-])c1 (configuration not stated),52.8*,-6.2,3.4,9.9,-9.7,65.2*
Cc1ccc(S(=O)(=O)N2CCN(c3ncnc4scc(-c5ccccc5)c34)CC2)cc1,51.7*,-2.2,-1.1,-10.0,18.8,14.9
Cc1ccccc1C(=O)Nc1nc2c(C)csc2c(=O)s1,51.0*,2.0,-3.5,-16.0,17.4,26.9
O=C(Nc1ccc(Oc2ccccc2)cc1)C1CCCN1S(=O)(=O)c1cccc2cccnc12 (configuration not stated),.,.,7.2,15.4,-5.3,.
COC(=O)[C@]12C[C@H](CC(=O)NCc3ccc(OC)c(OC)c3)C(=O)N(Cc3ccc(Cl)cc3Cl)C1=C[C@H](C(C)(C)C)O[C@@H]2C,.,.,5.0,12.2,-13.3,.
Cc1nn(-c2ccccc2)c2sc(C(=O)NC3CCCC3)cc12,.,.,-6.6,-29.1,-3.4,.
CCn1cc(C(=O)N2CCN(Cc3ccc(C)cc3)CC2)c(=O)c2ccc(C)nc21,.,.,1.5,-12.4,-0.9,.
Cc1ccc(N2CC(C)Cn3c2nc2c3c(=O)n(CC(=O)OCc3ccccc3)c(=O)n2C)cc1C (configuration not stated),53.9*,-3.4,-1.7,-6.2,-5.6,4.6
COc1ccc(-c2cnnn2-c2ccc(NC(=O)c3ccc(S(=O)(=O)N4CCCCC4)cc3)cc2)cc1,57.9*,-0.3,4.7,16.0,-16.6,-1.3
CC(=O)Nc1nc2cc([N+](=O)[O-])ccc2s1,-0.7,-0.4,-1.4,3.8,-2.5,.
O=C(COc1ccc(Cl)cc1)Nc1ccccc1Cl,11.1,2.2,-2.1,5.0,2.0,.
O=C(Nc1ccc(Br)cc1)c1cccc(-n2cnnn2)c1,52.4*,39.3*,2.2,2.4,-5.0,30.5*
COc1cccc(C2c3c(C)nn(-c4ccc([N+](=O)[O-])cc4)c3N=C3C(=O)Nc4ccccc4N32)c1 (configuration not stated),71.8*,1.9,-0.4,-5.3,-8.2,-0.9
O=C(O)CN1C(=O)/C(=C\c2ccccc2OCc2ccc(Cl)cc2)SC1=S,14.5,6.1,3.9,10.2,-40.9,.
O=C(COC(=O)c1cc([N+](=O)[O-])ccc1N1CCOCC1)Nc1ccc(Cl)cc1,81.3*,-8.0,5.7,12.4,-6.7,49.0*
SMILES,FAS TE block,GRIN3A LBD mod,ADAM17 inh,ADAM10 inh,sPLA2-III inh,FAS-TE conf
CCCCCn1nnnc1C1(C)CCCCC(=O)N1Cc1ccco1 (configuration not stated),.,.,-1.3,-1.3,2.9,.
CNC(=S)NCC(O)c1ccc([N+](=O)[O-])cc1 (configuration not stated),-9.7,0.8,-0.8,-6.0,-1.6,.
O=C(c1ccccc1)c1nn(-c2ccc(Cl)cc2)c(=O)cc1C(F)(F)F,23.3,-0.9,-1.8,0.8,-0.3,.
Cc1ccc(-c2nnc(Nc3ccc4c(c3)OCO4)c3ccccc23)cc1S(=O)(=O)NC(C)C,50.6*,-2.2,2.6,-2.1,-3.4,15.3
CC(C)(C)NC(=O)NC(=O)COC(=O)C1CCN(S(=O)(=O)c2cccs2)CC1,52.6*,-0.4,-3.8,0.6,-2.1,46.2*
O=C(NCCc1cccs1)C12CN(Cc3ccccc3)CC1C(c1cccc([N+](=O)[O-])c1)=NO2 (configuration not stated),51.1*,-1.8,-2.9,-6.4,5.5,40.5
O=C(c1cccc([N+](=O)[O-])c1)n1nc(-c2ccccc2)nc1NCc1ccccc1,27.6,-1.5,-0.6,-9.0,1.4,.
Nc1nc(Nc2ccc(Cl)cc2)nc2ccccc12,7.3,38.9*,-2.9,-19.8,-16.6,.
O=C(/C=C/c1ccc(Cl)cc1Cl)N1CCN(c2ccc([N+](=O)[O-])c(N3CCOCC3)c2)CC1,64.8*,-5.4,1.3,-0.1,-5.2,16.5
COc1ccc(C(=O)Nn2c(SCc3cccc([N+](=O)[O-])c3)nc3ccccc3c2=O)cc1,58.7*,17.4*,2.0,9.4,-13.3,51.1*
Nc1[nH]c(C(=O)c2ccccc2)c(-c2ccc3ccccc3c2)c1C(=O)NCc1cccc2ccccc12,.,.,-0.2,-0.3,5.8,.
CCCCNC(=O)N1CCCC1C(=O)Nc1cccc(OC)c1 (configuration not stated),.,.,0.5,-6.1,6.2,.
Cc1cc(-c2cc(NC(=O)Cc3c[nH]c4ccccc34)ccc2Nc2cccnc2)ccc1F,.,.,0.9,4.6,-18.0,.
O=C(NNC(=S)Nc1ccc(F)c(Cl)c1)c1ccccc1Br,-5.6,0.1,6.3,11.5,25.7*,.
CCc1cccc(C)c1NC(=O)COC(=O)c1cc([N+](=O)[O-])ccc1N1CCOCC1,67.7*,3.3,-3.6,-4.9,6.7,69.5*
